Source: PubChem BioAssay AID1159580 (chemical genetic matrix, 2015)
Where “and” joins values, the source holds several entries; their conditions need not be identical. Equal values may be shown once. Hit rate of the full screen: of about 5,500 compounds, about 2,000 (36%) were called active. Another 18% or so got no clear call; they are omitted. Cut-off read from the data, not from the text of the source: active = normalized growth mostly below about 0.91 (no sharp cut-off); inconclusive = no clear call, values can overlap the other calls; inactive = mostly above about 0.92. Some of the results follow.

Experiment: chemical genetic growth profiling, strain panel (AID 1159580);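 note: tested at 20 µM; growth read once vehicle control cultures reached saturation at 30 °C; 1 = growth at the plate median or of vehicle wells; lower values mean less growth of the strain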
Details: S. cerevisiae deletion strains, growth OD

Measured: normalized growth

CC(C)CCCC(C)C1CCC2C3CC[C@H]4CCCC[C@]4(C)C3CC[C@]12C (some centres not stated)
inactive: locus YAL013W, strain DEP1, hits give low values 1.09 | locus YAL021C, strain ccr4, hits give low values 1 | locus YAL026C, strain drs2, hits give low values 1.02 | locus YAL030W, strain snc1, hits give low values 1.02 | locus YBL061C, strain skt5, hits give low values 1.02 | locus YBR009C, strain hhf1, hits give low values 1.03 | locus YBR021W, strain FUR4, hits give low values 1.04 | locus YBR023C, strain chs3, hits give low values 1.02 | locus YBR171W, strain sec66, hits give low values 1.02 | locus YBR229C, strain ROT2, hits give low values 0.963 | locus YBR231C, strain swc5, hits give low values 1.03 | locus YBR279W, strain paf1, hits give low values 1.02 | locus YCL011C, strain gbp2, hits give low values 1.02 | locus YCL016C, strain dcc1, hits give low values 1.02 | locus YCL029C, strain bik1, hits give low values 0.985 | locus YCL061C, strain MRC1, hits give low values 1.02 | locus YCL069W, strain vba3, hits give low values 1.01 | locus YCR088W, strain abp1, hits give low values 1.01 | locus YDL005C, strain med2, hits give low values 1.02 | locus YDL035C, strain GPR1, hits give low values 0.971 | locus YDL040C, strain nat1, hits give low values 1.01 | locus YDL074C, strain BRE1, hits give low values 0.959 | locus YDL101C, strain DUN1, hits give low values 0.952 | locus YDL134C, strain PPH21, hits give low values 0.985 | locus YDL185W, strain tfp1, hits give low values 0.966 | locus YDL192W, strain arf1, hits give low values 0.983 | locus YDR001C, strain nth1, hits give low values 1.01 | locus YDR069C, strain doa4, hits give low values 1.05 | locus YDR101C, strain arx1, hits give low values 0.99 | locus YDR137W, strain rgp1, hits give low values 1 | locus YDR150W, strain NUM1, hits give low values 0.965 | locus YDR159W, strain sac3, hits give low values 1.04 | locus YDR162C, strain NBP2, hits give low values 0.964 | locus YDR195W, strain ref2 1.03 | locus YDR297W, strain sur2, hits give low values 1.02 | locus YDR318W, strain mcm21, hits give low values 1 | locus YDR334W, strain swr1, hits give low values 1.01 | locus YDR335W, strain msn5, hits give low values 1.02 | locus YDR388W, hits give low values 0.987 | locus YDR392W, strain spt3, hits give low values 0.98 | locus YDR502C, strain sam2, hits give low values 0.978 | locus YEL003W, strain gim4, hits give low values 1.03 | locus YEL037C, strain rad23, hits give low values 1.01 | locus YEL061C, strain CIN8 (second series), hits give low values 1.01 | locus YEL061C, strain CIN8, hits give low values 0.994 | locus YER015W, strain faa2, hits give low values 1.02 | locus YER016W, strain bim1, hits give low values 1.02 | locus YER110C, hits give low values 0.988 | locus YER111C, strain swi4, hits give low values 1.03 | locus YER155C, strain BEM2 (second series), hits give low values 1.04 | locus YER155C, strain BEM2, hits give low values 0.998 | locus YER167W, strain BCK2, hits give low values 1.01 | locus YFR010W, strain ubp6, hits give low values 1.02 | locus YGL078C, strain dbp3, hits give low values 0.994 | locus YGL086W, strain mad1, hits give low values 1.01 | locus YGL167C, strain pmr1, hits give low values 1.01 | locus YGL173C, strain kem1, hits give low values 1.02 | locus YGL227W, strain vid30, hits give low values 1.03 | locus YGL240W, strain doc1, hits give low values 1.05 | locus YGL248W, strain PDE1, hits give low values 0.984 | locus YGL253W, strain hxk2, hits give low values 1 | locus YGR078C, strain PAC10, hits give low values 0.967 | locus YGR135W, strain pre9, hits give low values 0.965 | locus YGR229C, strain SMI1, hits give low values 0.979 | locus YGR252W, strain gcn5, hits give low values 1 | locus YHR013C, strain ard1, hits give low values 1.05 | locus YHR027C, strain rpn1, hits give low values 1.01 | locus YHR030C, strain SLT2, hits give low values 0.997 and 0.984 | locus YHR079C, strain IRE1 (second series), hits give low values 1 | locus YHR079C, strain IRE1, hits give low values 1 | locus YHR094C, strain hxt1, hits give low values 0.988 | locus YHR129C, strain ARP1, hits give low values 0.993 | locus YHR142W, strain chs7, hits give low values 0.982 | locus YHR200W, strain rpn10, hits give low values 0.978 | locus YIL066C, strain RNR3, hits give low values 0.974 | locus YIL073C, strain SPO22, hits give low values 1.08 | locus YIL125W, strain kgd1, hits give low values 0.991 | locus YIR030C, strain dcg1, hits give low values 0.987 | locus YJL092W, strain hpr5, hits give low values 1.01 | locus YJL095W, strain BCK1 (second series), hits give low values 1.01 | locus YJL095W, strain BCK1, hits give low values 0.976 and 0.988 | locus YJL115W, strain asf1, hits give low values 1.01 | locus YJL129C, strain trk1, hits give low values 1.01 | locus YJL134W, strain LCB3, hits give low values 0.991 | locus YJL154C, strain vps35, hits give low values 1 | locus YJL164C, strain tpk1, hits give low values 1.02 | locus YJL166W, strain qcr8, hits give low values 1.02 | locus YJL168C, strain set2, hits give low values 0.988 | locus YJL187C, strain SWE1 (second series), hits give low values 0.966 | locus YJL187C, strain SWE1, hits give low values 1.02 | locus YJR043C, strain POL32, hits give low values 1.05 | locus YJR066W, strain TOR1, hits give low values 0.931
